Holding throughout (assay): qHTS profiling for inhibitors of Plasmodium falciparum proliferation (AID 504749); also: nearly all actives have a fitted effect of over 60% in size
Settings in all cases: P. falciparum in erythrocytes, SYBR Green DNA, 72 h; series mostly up to 28.7 µM
A general note: qHTS replaces the single test concentration by a dilution series.

One test relates to DIV14. In outline:
(§1)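 Each compound contacts P. falciparum-infected red blood cells for 72 h at 37 C; lysis buffer (Tris, EDTA, saponin, Triton X, SYBR Green I) is added and fluorescence measured next morning; values normalized to controls.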

The next test relates to DIV17. An outline of the steps: as §1
The next test deals with DIV30. An outline of the steps: as §1
The subject of a further test is Dd2. An outline of the steps:
as §1

For another test, the system named is ECU. An outline of the steps: as §1
For another test, the system named is FAB9. An outline of the steps: as §1
The test system of a further test is GB4. An outline of the steps: as §1
The test system of another test is HB3. In outline: as §1
The next test deals with ICS. An outline of the steps:
as §1

In another test the test system is JCK. An outline of the steps:
as §1

We go through 20 compounds from PubChem BioAssay (NCATS).

Results filed as inconclusive are left out. Calls of active or inactive are those of the source. Calls follow the shape of the dose curve; as a rule, active = well fitted inhibition curve with a large enough effect; inconclusive = small, poorly fitted or top-dose-only effect; inactive = flat fitted curve, though single readings scatter.
Potency is read from the fitted curve at half-maximal effect.

In the case of `COC(=O)[C@@H]1CC2=CC(=O)CC[C@]2(C)[C@@]23O[C@@H]2C[C@@]2(C)[C@@H](CC[C@@]24CCC(=O)O4)[C@H]13`, the Potency entry with DIV14, in the test on DIV17, in the test with DIV30, in the test on Dd2, with ECU and with FAB9 was “inactive” in each case. In addition, the Potency entry with GB4, in the test on HB3, with ICS and with JCK was “inactive” each time.
With `COc1cc(C(=S)N2CCOCC2)cc(OC)c1OC`, the Potency entry with DIV14, in the test with DIV17, in the test on DIV30, in the test on Dd2, with ECU and in the test with FAB9 was “inactive” throughout. The Potency result in the test with GB4, in the test with HB3, in the test with ICS and with JCK was “inactive” in each case.
As for `CCOC(=O)OC(C)OC1=C(C(=O)Nc2ccccn2)N(C)S(=O)(=O)c2ccccc21` (centres undefined), the Potency result with DIV14, in the test with DIV17, in the test on DIV30, in the test on Dd2, with ECU and with FAB9 was “inactive” each time. Besides, the Potency result in the test on GB4, in the test on HB3, in the test on ICS and with JCK was “inactive” each time.
As for `N[C@H](CO)C(=O)O`, the Potency result in the test with DIV14, in the test on DIV17, in the test with DIV30, in the test on Dd2, with ECU and in the test on FAB9 was “inactive” in each case. The Potency entry in the test on GB4, in the test on HB3, with ICS and in the test on JCK was “inactive” each time.
Turning to `Oc1c(Cl)cc(Cl)cc1Sc1cc(Cl)cc(Cl)c1O`, the Potency result in the test with DIV14, in the test on DIV17, in the test with DIV30, with Dd2, with ECU and in the test on FAB9 was “inactive” in each case. Moreover, the Potency entry in the test on GB4, in the test with HB3, in the test with ICS and in the test with JCK was “inactive” in each case.
For `C[C@@H]1CN(CCCn2c3ccccc3c3ccccc32)C[C@H](C)N1`, the Potency in the test with DIV14 is 2.39 µM (active); in the test on DIV17 it was 4.78 µM (active); in the test with DIV30, 9.53 µM (active); in the test on Dd2, 6.31 µM (active); in the test with ECU, 10 µM (active); in the test on GB4, 13.5 µM (active). In addition, the Potency in the test on ICS was 5.01 µM (active). Also, the Potency result with FAB9, in the test on HB3 and in the test on JCK was “inactive” throughout.
`CC(C)(Oc1ccc(Cl)cc1)C(=O)O`: the Potency result in the test on DIV14, with DIV17, in the test with DIV30, in the test with Dd2, in the test on ECU and in the test with FAB9 was “inactive” in each case. The Potency entry in the test with GB4, with HB3, in the test with ICS and in the test on JCK was “inactive” in each case.
For the compound `CC(=O)Oc1ccc(C(c2ccc(OC(C)=O)cc2)c2ccccn2)cc1`, the Potency result in the test with DIV14, in the test with DIV17, in the test on DIV30, in the test with Dd2, in the test with ECU and in the test with FAB9 was “inactive” throughout. Further, the Potency entry in the test on GB4, in the test on HB3 and in the test on ICS was “inactive” each time.
`O=C(O)CNC(=O)c1ccccc1`: the Potency entry in the test with DIV14, in the test on DIV17, in the test with DIV30, in the test with Dd2, with ECU and in the test with FAB9 was “inactive” each time. Also, the Potency result in the test on GB4, in the test on HB3, in the test with ICS and in the test with JCK was “inactive” each time.
Regarding `OCc1ccccc1O`, the Potency entry in the test with DIV14, in the test with DIV17, in the test with DIV30, in the test on Dd2, with ECU and in the test with FAB9 was “inactive” each time. Further, the Potency result with GB4, in the test with HB3, in the test on ICS and in the test with JCK was “inactive” each time.
On to `CCCCOc1ccc(OCCCN2CCOCC2)cc1`, for which the Potency result with DIV14, with DIV17, in the test on DIV30, in the test with Dd2, in the test with ECU and with FAB9 was “inactive” in each case. Besides, the Potency result in the test on GB4, in the test with HB3, in the test on ICS and in the test with JCK was “inactive” throughout.
For the compound `CCn1cc(C(=O)O)c(=O)c2cnc(N3CCCC3)nc21`, the Potency result in the test with DIV14, with DIV17, with DIV30, in the test with Dd2, in the test on ECU and with FAB9 was “inactive” in each case. The Potency result in the test on GB4, with HB3, with ICS and in the test on JCK was “inactive” throughout.
With `NC(CO)(CO)CO`, the Potency result in the test on DIV14, in the test with DIV17, in the test on DIV30, with Dd2, with ECU and with FAB9 was “inactive” each time. The Potency result in the test with GB4, in the test on HB3, in the test with ICS and in the test with JCK was “inactive” in each case.
With `CC(C)COC(=O)OCN1C(=O)CN(CCN2CC(=O)N(COC(=O)OCC(C)C)C(=O)C2)CC1=O`, the Potency entry in the test with DIV14, in the test with DIV17, in the test on DIV30, with Dd2, with ECU and in the test with FAB9 was “inactive” in each case. Besides, the Potency entry in the test on GB4, in the test on HB3, in the test on ICS and in the test with JCK was “inactive” throughout.
Take `NCCCC[C@H](N[C@@H](CCc1ccccc1)C(=O)O)C(=O)N1CCC[C@H]1C(=O)O`: the Potency entry with DIV14, in the test with DIV17, in the test with DIV30, in the test with Dd2, with ECU and in the test on FAB9 was “inactive” in each case. Further, the Potency result in the test with GB4, in the test on HB3, with ICS and with JCK was “inactive” in each case.
On to `NCCC(O)(P(=O)(O)O)P(=O)(O)O`, for which the Potency result in the test with DIV14, with DIV17, in the test with DIV30, with Dd2, in the test on ECU and with FAB9 was “inactive” each time. Moreover, the Potency result in the test on GB4, with HB3, in the test with ICS and in the test on JCK was “inactive” each time.
On to `Cc1c(C(C)C)c(=O)n(-c2ccccc2)n1C`, for which the Potency result with DIV14, in the test on DIV17, in the test on DIV30, in the test with Dd2, in the test on ECU and in the test with FAB9 was “inactive” each time. Besides, the Potency result in the test with GB4, in the test on HB3, with ICS and with JCK was “inactive” throughout.
`C[C@]12CCC(=O)C=C1CC[C@H]1[C@@H]3CC[C@](O)(C(=O)CO)[C@@]3(C)C[C@H](O)[C@@]12F`: the Potency entry in the test with DIV14, with DIV17, in the test on DIV30, in the test on Dd2, with ECU and in the test on FAB9 was “inactive” throughout. In addition, the Potency result in the test on GB4, in the test with HB3, in the test on ICS and with JCK was “inactive” throughout.
Take `COc1ccc(CCN2CCC(Nc3nc4ccccc4n3Cc3ccc(F)cc3)CC2)cc1`: the Potency with DIV14 was 4.78 µM (active); in the test with DIV17 it was 4.78 µM (active); with DIV30, 13.5 µM (active); in the test on Dd2, 8.91 µM (active); in the test on ECU it was 2 µM (active); in the test on FAB9, 3.16 µM (active). Moreover, the Potency was 1.9 µM (active) with GB4, 4.47 µM (active) with HB3, 2.82 µM (active) with ICS and 6.31 µM (active) with JCK.
Consider `Cc1ncc(CSSCc2cnc(C)c(O)c2CO)c(CO)c1O`, for which the Potency entry in the test on DIV14, in the test on DIV17, in the test on DIV30, in the test with Dd2, with ECU and with FAB9 was “inactive” each time. The Potency result with GB4, with HB3, with ICS and in the test on JCK was “inactive” in each case.
